Compound activity as filed in PubChem.
JMJD2A Tudor: qHTS Assay for Inhibitors of JMJD2A-Tudor Domain | Potency, µM (series often up to 114 µM), without a hit: at the highest dose activity change, negative = inhibition, most hits filed as inhibitors | 390,000 tested, 4.4% active | Lysine-specific demethylase 4A (Homo sapiens), O75164 | AID 504339, 2011 | AlphaScreen JMJD2A-Tudor / H3K4me3 peptide binding; also: % is scaled to controls: 0 for no effect and ±100 for the full control effect; nearly all actives have a fitted effect of over 50% in size
G9a inh: qHTS Assay for Inhibitors of Histone Lysine Methyltransferase G9a; Histone-lysine N-methyltransferase EHMT2 (Homo sapiens), Q96KQ7; G9a H3K9 monomethylation, AlphaScreen, 2 h; Potency, µM (doses to about 102 µM), without a hit: at the top dose activity, negative = inhibition, hits mostly inhibitors; 350,000 tested, 8.8% active; AID 504332, 2011; also: % is scaled to controls: 0 for no effect and ±100 for the full control effect; nearly all actives have a fitted effect of over 75% in size
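AlphaScreen read-out: biotin-H3K9 peptide (500 nM) methylation by 20 nM enzyme with 20 uM SAM, 2 h at room temperature after 15 min compound preincubation; anti-monomethyl H3K9 antibody plus donor/acceptor beads, 10 min dark.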
HP1b binding inh: HTS for Inhibitors of HP1-beta Chromodomain Interactions with Methylated Histone Tails; AID 540317, 2011; Chromobox protein homolog 1 (Homo sapiens), P83916; Potency, µM (series often up to 114 µM), inactives show top-dose activity change, negative = inhibition, hits mostly inhibitors; AlphaScreen HP1-beta / biotin-H3K9me3 peptide binding; 390,000 tested, 0.56% active; also: nearly all actives have a fitted effect of over 70% in size
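Compound inhibition of the preformed complex between 50 nM HP1-beta and 50 nM biotinylated H3K9me3 peptide was read by AlphaScreen. Buffer was PBS pH 7.4 with 0.01% Tween-20. Incubations ran 30 min at room temperature, with 10 ug/mL donor/acceptor beads.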
TDP1 inh: qHTS Assay for Inhibitors of Tyrosyl-DNA Phosphodiesterase (TDP1); AID 485290, 2010; Potency, µM (top dose mostly 130 µM), inactives show top-dose activity change, negative = inhibition, actives largely listed as inhibitors; 350,000 tested, 0.28% active; recombinant TDP1, AlphaScreen DNA substrate cleavage; Tyrosyl-DNA phosphodiesterase 1 (Homo sapiens), Q9NUW8; also: % is scaled to controls: 0 for no effect and ±100 for the full control effect; nearly all actives have a fitted effect of over 40% in size
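Signal: AlphaScreen proximity between streptavidin donor and anti-FITC acceptor beads on intact substrate. Reaction: Tdp1 1 nM, substrate 15 nM final, 5 min RT after 15 min compound preincubation.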
Sfp inh: qHTS Assay for Inhibitors of Bacillus subtilis Sfp phosphopantetheinyl transferase (PPTase); Biochemical Sfp PPTase activity, qHTS; 310,000 tested, 3.5% active; Potency, µM, for inactives: largest response in the series, negative = inhibition, actives largely listed as inhibitors; 4'-phosphopantetheinyl transferase ffp (Bacillus subtilis), Q9F4F7; AID 1490, 2009;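 also: the enzyme is Sfp with the accession as filed and its product quenches rhodamine fluorescence; 0% = enzyme reaction without inhibitor and -100% = no enzyme wells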
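Step 1, compound plus 15 nM Sfp-PPTase, 15 min, room temperature. Step 2, add rhodamine-CoA (5 uM) and BHQ-2-YbbR (12.5 uM). Step 3, read 525/598 nm fluorescence at 0 and 30 min.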
BAZ2B inh: qHTS Assay for Inhibitors of BAZ2B | AlphaScreen BAZ2B-H3K14Ac peptide displacement | Bromodomain adjacent to zinc finger domain protein 2B (Homo sapiens), Q9UIF8 | Potency, µM (titrated, usually from 114 µM), for inactives: top-dose activity change, negative = inhibition, hits mostly inhibitors | 360,000 tested, 4.4% active; also: % is scaled to controls: 0 for no effect and ±100 for the full control effect; nearly all actives have a fitted effect of over 60% in size
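Inhibition is scored as reduced AlphaScreen emission. The BAZ2B/b-H3(5-23)K14Ac complex (50 nM each) in PBS pH 7.4, 0.01% Tween-20 meets compound (up to 110 uM) for 30 min at RT before bead addition.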
* = called active by the depositor; ? = inconclusive; · = no result shown; ! = not active in a repeat; [ ] = remark or other dose. Compounds with a hit are over-represented: about 12% of the library has one in this group of screens. Calls follow the shape of the dose curve; as a rule, active = well fitted curve in the direction sought with a large enough effect; inconclusive = small, poorly fitted or top-dose-only effect, or another doubt; inactive = no such curve, though single readings can be large; an effect the other way counts as inactive or inconclusive. Potency is read from the fitted curve at half-maximal effect.

SMILES | JMJD2A Tudor | G9a inh | HP1b binding inh | TDP1 inh | Sfp inh | BAZ2B inh
CSc1nnc(-c2sc3cc(C(F)(F)F)cnc3c2-c2cccnc2)n1C | -7.8% | 50.1µM* | 19.7% | 7.0% | 25.4% | 4.6%
Clc1ccc(CN2CCc3c([nH]c4ccccc34)C2)cc1Cl | 15.8µM* | 28.2µM* | ? | · | ? | 31.6µM*
CNC[C@H]1Oc2c(NC(=O)c3ccc(-c4nccs4)cc3)cccc2C(=O)N([C@@H](C)CO)C[C@@H]1C | -23.4% | · | 24.4% | 0.7% | · | ·
O=C(CN1CCN(c2cccc(C(F)(F)F)c2)CC1)NCc1ccccc1 | -15.0% | · | 21.1% | 1.3% | 3.3% | -8.5%
COC(=O)CCCC[C@@H]1SC[C@@H]2NC(=O)N[C@@H]21 | · | · | · | 26.2% | 14.3% | ·
COC(=O)C1Cc2c([nH]c3ccccc23)CN1C(C)=O (stereo not given) | -28.7% | 50.1µM* | -21.0% | · | -13.9% | -33.6%
CCN1C(=S)N[C@@H](c2cccs2)C(C(=O)OC)=C1C | -18.6% | · | 34.5% | · | -8.0% | -6.0%
Cc1[nH]c2ccccc2c1C(O)CN1CCN(c2cccc(C(F)(F)F)c2)CC1 (stereo not given) | 56.2µM* | 56.2µM* | ? | 5.2% | -18.7% | 39.8µM*
O=C(O)c1ccc(Cn2nnc3sc4c(c3c2=O)CCCC4)cc1 | -15.8% | 50.1µM* | 5.5% | 50.1µM* | -18.2% | 79.4µM*
CCc1ccc(NC(=O)Cn2c(=O)n(Cc3ccc(C)cc3)c(=O)c3cccnc32)cc1 | -10.2% | 2.6%[59 µM] | 16.7% | -3.9% | · | 4.9%
O=c1[nH]c2ccc(S(=O)(=O)N3CCCCC3)cc2o1 | ? | ? | 16.9% | -7.7% | -2.3% | -2.3%
O=[N+]([O-])c1ccccc1OCCOCCOc1cccc2cccnc12 | 20µM* | 2µM* | ? | -8.0% | ? | 31.6µM*
O=C(CCCN1C(=O)/C(=C/c2cccs2)SC1=S)NNC(=O)c1cccnc1 | -32.6% | 7.2%[59 µM] | 13.8% | · | 9.0% | ?
COc1cc(C2C(C(=O)c3ccco3)=C(O)C(=O)N2CCc2ccccc2)ccc1O (stereo not given) | ? | 39.8µM* | 16.3% | -1.0% | 5.4% | ?
COc1ccc(CN2CCN(C(=O)c3ccc(-c4ccccc4)cc3)CC2)c(OC)c1OC | -33.3% | -4.8% | 9.3% | 2.6% | 11.8% | ?
CCCN(C(=O)c1ccc(S(=O)(=O)N2CCCC2)cc1)C1CCS(=O)(=O)C1 (stereo not given) | 0.7% | 7.7%[12.7 µM] | 21.5% | 0.8% | · | 9.8%
CCOC(=O)c1ccc(NC(=O)CN(c2ccc(C)cc2)S(=O)(=O)c2c(C)noc2C)cc1 | -12.3% | 6.0%[59 µM] | 56.5% | 2.3% | · | ·
O=C1C=CC2(O[C@H](c3ccccc3)[C@@H](c3ccccc3)O2)[C@H](Sc2ccccc2O)C1 | 79.4µM* | · | ? | · | · | ·
Nc1ncnc2c1ncn2[C@@H]1O[C@H](COP(=O)(O)OP(=O)(O)O)[C@@H](O)[C@H]1O | · | 35.0%[59 µM] | · | 6.1% | 50.1µM*! | ·
CC(C)CN(CC(C)C)C(=O)CN1C(=O)NC2(CCc3ccccc3C2)C1=O (stereo not given) | -0.3% | 0.2% | 24.1% | · | 18.2% | 3.9%
Cn1c2c(c(=O)n(C)c1=O)C(CC(=O)Nc1ccccc1)C(=O)N2 (stereo not given) | -1.5% | -21.6%[59 µM] | 13.7% | 2.2% | 31.0% | 10.3%
CCCCCCCC/C=C\C/C=C\C=C\C(O)CCCC(=O)O (stereo not given) | · | · | · | 6.9% | 8.7% | ·
O=C(/C=C/c1ccccc1)C1C(=O)c2ccccc2C1=O | -13.4% | -5.4%[59 µM] | 15.3% | 2.7% | 7.3% | 10.2%
Cc1oc(S(=O)(=O)N(C)C)cc1C(=O)Nc1ccc(F)cc1 | 2.7% | -2.3% | 35.3% | 2.9% | 11.6% | 3.7%
C=CCOc1ccccc1CNc1ccc2[nH]c(=O)[nH]c2c1 | ? | 28.2µM* | ? | 2.6% | -5.5% | 56.2µM*
SMILES | JMJD2A Tudor | G9a inh | HP1b binding inh | TDP1 inh | Sfp inh | BAZ2B inh
O=[N+]([O-])c1ccc(-c2ccc(/C=N/n3cnnc3)o2)c(Br)c1 | ? | 50.1µM* | 3.6% | · | -0.7% | ?
COc1ccccc1N1C(=O)C2ON(c3ccccc3)C(c3ccc(N(C)C)cc3)C2C1=O (stereo not given) | · | 8.91µM* | · | 7.9% | 44.7µM* | 35.5µM*
Cc1ccc(NC(=O)CSc2n[nH]c(C)c2[N+](=O)[O-])cc1 | -7.6% | -12.0%[59 µM] | 39.5% | 2.3% | 19.3% | 6.7%
CCOc1ccc(S(=O)(=O)NNS(=O)(=O)c2ccc(C)cc2C)cc1 | -17.8% | 3.55µM* | 43.1% | 4.3% | 79.4µM* | -23.6%
C#CCOCCOCCOCCNc1nc(N2CCN(C(=O)[C@H](CCC(=O)O)n3cc(C(N)Cc4ccc(O)cc4)nn3)CC2)nc(N2CCN(C(=O)[C@H](CCC(=O)O)n3cc(C(N)[C@H](C)CC)nn3)CC2)n1 (stereo not given in full) | 25.1µM* | -127.2%[59 µM] | 21.1% | 0.0% | -28.2% | 39.8µM*
CCc1cc2c(N3CCCCC3)ncnc2s1 | -8.3% | 50.1µM* | 63.0% | -7.3% | -24.7% | -0.5%
O=C(OC1CCOC1=O)C1CCN(S(=O)(=O)c2ccccc2)CC1 (stereo not given) | 5.8% | 5.6%[59 µM] | 49.5% | -9.5% | · | 9.5%
Nn1c(=S)[nH]nc(Cc2ccc(O)cc2)c1=O | -4.5% | ? | 4.3% | · | 15.8µM* | ?
Nc1n[nH]c(S(=O)(=O)CCCc2ccccc2)n1 | -14.4%[11.4 µM] | 50.1µM* | 66.7% | 5.8% | 15.1% | -3.5%
COC(=O)CCN(Cc1cc(OC)ccc1OC)S(=O)(=O)c1ccccc1Br | -12.2% | · | 47.8% | 0.6%[56.1 µM] | · | ·
CCN1C/C(=C\c2cccc(C)c2)c2nc3ccccc3c(C(=O)O)c2C1 | · | 17.0%[0.501 µM] | · | 7.3% | 79.4µM* | ?
COc1cc(/C=N/NS(=O)(=O)c2ccc(C)c([N+](=O)[O-])c2)cc([N+](=O)[O-])c1O | -24.3% | 39.8µM* | -6.4% | · | -16.2% | 50.1µM*
O=c1[nH]c(-c2ccccc2)c(-c2ccccc2)o1 | -18.1% | 44.7µM* | 22.3% | · | 14.1% | -29.8%
NC(=NCc1ccc2c(c1)OCO2)NC(=O)c1ccccc1 | ? | ? | -21.8% | -7.6% | ? | 39.8µM*
COc1cccc(/C=N/Nc2nc(C)cc(=O)[nH]2)c1OC | -28.2% | 13.7% | 38.0% | · | 56.2µM* | -35.7%
